Source: ChEMBL document CHEMBL3988442, “University of Dundee, Small-Polar-MMV Screening Library” (2021)
Out of some 48,000 compounds screened, about 13,000 (27%) showed an effect of 50% or more. The list shows a part of the results.

The molecules below were run on Wolbachia pipientis (assay: Anti-Wolbachia Cell-Based Screen). Conditions: 5 µM.
Type: functional
Design: scale not given: in the data most compounds retested in dose-response had high values
With `CN(C)C[C@H]1C[C@@H]2CN(C(=O)c3ccno3)C[C@@H]2O1.O=C(O)C(F)(F)F` the “Percent Effect” value was -9.995%. In the case of `O=C(c1ccnnc1)N1CC[C@H](OCC2CC2)[C@@H]1Cc1ccncc1`, the “Percent Effect” value is reported as 0.4029%. For `CC(C)c1ncncc1C(=O)N1CCN(Cc2ccsc2)CC1`, the “Percent Effect” value was 100.4%. In the case of `CCOC1COC2(CCN(c3ncc(C)cn3)CC2)C1` (stereo not given), the “Percent Effect” value is reported as 100.2%. `Cl.Fc1ccc(F)c(CN2CCC(c3cc4ncccc4cn3)CC2)c1` was tested, and the “Percent Effect” value was 84.15%. With `Cc1ccccc1OC1CCN(C(=O)CNC(=O)N(C)C)CC1` the “Percent Effect” value was 13.16%. In the case of `Cc1nc(NS(=O)(=O)c2cc(Br)ccc2C)no1`, the “Percent Effect” value is reported as -15.2%. In the case of `CCN(CC)c1ccc(C2C3=C(COC3=O)Nc3[nH]nc(C)c32)cc1` (stereo not given), the “Percent Effect” value is reported as 4.109%. For `O=C(Cc1ccc(F)cc1)NCC(O)(c1cccs1)C1CC1` (stereo not given), the “Percent Effect” value was -8.989%. In the case of `CN(Cc1cc(C2CC2)[nH]n1)C(=O)c1cnn2ccn(C)c12`, the “Percent Effect” value is reported as 92.15%. For `CC(C)CNC(=O)c1ccc(NC(=O)NC2CC2)cc1Cl`, the “Percent Effect” value was -3.361%. With `Cc1noc(C(C)C)c1C(=O)NCC(c1ccccc1)N(C)C` (stereo not given) the “Percent Effect” value was 108.3%. With `O=S(=O)(CCCN1CCCC(Cn2cncn2)C1)c1ccccc1` (stereo not given) the “Percent Effect” value was 92.49%. With `CCN(C)C(=O)c1cnc(-c2noc3cc(N4CCCCC4)ccc23)s1` the “Percent Effect” value was -13.96%. For `CCOc1cccc2c1OCC(C(=O)NS(=O)(=O)c1ccc(Br)s1)=C2`, the “Percent Effect” value was 97%. For `CCCN1CC2(CCN(C)CC2)CC1C(=O)NCCn1cccn1` (stereo not given), the “Percent Effect” value was 6.399%. In the case of `Cc1ccc(N2CCCC3(COCCN(c4cnccn4)C3)C2)nn1` (stereo not given), the “Percent Effect” value is reported as 122.4%. With `Cc1cccc(N2CCN(C(=O)C3CC4(CCNCC4)CN3)CC2)n1` (stereo not given) the “Percent Effect” value was -9.883%. `COC(=O)c1ccc(C2CC(=O)Oc3cc(C)[nH]c(=O)c32)cc1` (stereo not given) was tested, and the “Percent Effect” value was -3.935%. In the case of `CCc1nnc(CN(C)c2nccc(N3CCCC(O)C3)n2)o1` (stereo not given), the “Percent Effect” value is reported as 80.06%. For `Cn1nc(COCC2CC2)c2c1CN(C(=O)c1ccno1)CC2.O=C(O)C(F)(F)F`, the “Percent Effect” value was -4.068%. `COc1ccc(F)c(-c2nccn2CCN2CCCC2)c1` was tested, and the “Percent Effect” value was -4.269%. For `CS(=O)(=O)NC[C@]12COC[C@H]1CN(C(=O)C1CCSCC1)C2`, the “Percent Effect” value was 57.64%. With `O=C(NCCN1CCOCC1)c1n[nH]c(=O)c2ccccc12` the “Percent Effect” value was 6.871%. With `O=C1O[C@@H]2CN(Cc3cccnc3)C[C@@H]2N1CCCN1CCOCC1` the “Percent Effect” value was 7.451%. In the case of `CC(C)(C)CNS(=O)(=O)C1CS(=O)(=O)c2ccccc21` (stereo not given), the “Percent Effect” value is reported as -2.538%. For `CC(C)N(CC(N)=O)CC(=O)NCCc1c(F)cccc1F`, the “Percent Effect” value was 4.922%. `CCC(=O)c1ccc(OCC(=O)NC(C)c2ncnn2CC)cc1` (stereo not given) was tested, and the “Percent Effect” value was -19.04%. `CC(=O)N1CCCC(c2nccnc2-c2ccc(CO)cc2)C1` (stereo not given) was tested, and the “Percent Effect” value was 179.5%. With `CCn1cc(NC(=O)NCC(O)CN2CCc3ccccc3C2)cn1` (stereo not given) the “Percent Effect” value was 9.53%. In the case of `Cn1ccnc1-c1cccc(NC(=O)NCCCN2CCOCC2)c1`, the “Percent Effect” value is reported as 9.655%. For `CCCN(CCC)C(=O)CN1CCCC1C(=O)N(C)C` (stereo not given), the “Percent Effect” value was 15.58%. `Cc1cc(C(=O)N2CCc3c(nc(-c4ccncc4)[nH]c3=O)C2)no1` was tested, and the “Percent Effect” value was -7.817%. For `O=C1CC(c2ccncc2)C2(CCN(CCO)CC2)N1` (stereo not given), the “Percent Effect” value was -11.83%. In the case of `COc1ccc2c(c1)C1(CCN(Cc3ccncc3)CC1)N(C)CC2`, the “Percent Effect” value is reported as -5.195%. For `Cc1ncc(CN2Cc3ccccc3O[C@]3(CC[C@H](CO)CC3)C2)cn1.Cl`, the “Percent Effect” value was -8.047%. `Cc1csc2c(C3CCCN(C(=O)CCCn4cncn4)C3)nc(C)n12` (stereo not given) was tested, and the “Percent Effect” value was 105.3%. With `COc1ccc(CN2CCOC[C@H](Oc3cccnc3)C2)cc1` the “Percent Effect” value was -13%. In the case of `O=C(O)C(F)(F)F.O=C(c1ccccc1)N1C[C@@H]2CCCO[C@@H]2[C@H](N2CCCC2)C1`, the “Percent Effect” value is reported as 0.7695%. With `Cc1c(C(=O)N2CCCC2c2cnn(C)c2)nnn1-c1ccccc1` (stereo not given) the “Percent Effect” value was -1.391%. `Cc1nc(C)n(C2CCCN(C(=O)c3cccc4[nH]ncc34)C2)n1` (stereo not given) was tested, and the “Percent Effect” value was 0.6187%. `O=C(c1n[nH]cc1Cl)N1CCOC(Cc2cccc(C(F)(F)F)c2)C1` (stereo not given) was tested, and the “Percent Effect” value was 16.6%. With `NC(=O)CN1CCCC(C(=O)N2CCC(O)(c3ccccc3)CC2)C1` (stereo not given) the “Percent Effect” value was -6.911%. In the case of `CC(=O)Nc1ccc(CNC(=O)CNCc2sc(C)nc2C)cc1`, the “Percent Effect” value is reported as -27.38%. In the case of `Cc1nc(C2CCN(C)CC2)cc(N2CCOc3ccc(Cl)cc3C2)n1`, the “Percent Effect” value is reported as -7.272%. With `CCn1cc(CN2CCCN(C(=O)CCn3cc(C)cn3)CC2)cn1` the “Percent Effect” value was 86.19%. `COC(=O)CCN(C)C(=O)c1csc(Cc2ccccc2F)n1` was tested, and the “Percent Effect” value was 117.5%. For `CCCS(=O)(=O)N1Cc2nccn2CC(CN2CCCC2)C1.O=C(O)C(F)(F)F` (stereo not given), the “Percent Effect” value was -1.434%. With `CCn1c(CN2CCCC(Cn3cncn3)C2)nc2c(F)cccc21` (stereo not given) the “Percent Effect” value was -3.133%. In the case of `CNS(=O)(=O)c1cc(C(=O)NC2COc3ccccc32)cc(C)c1C` (stereo not given), the “Percent Effect” value is reported as 105.8%. With `Cc1noc(CSc2ccc(C(F)(F)F)cn2)n1` the “Percent Effect” value was -11.43%. For `Cc1ncsc1CCN(C)Cc1ccc(Br)o1`, the “Percent Effect” value was 8.382%. With `CC(=O)N1Cc2nccn2CC(CNC(=O)c2cnccn2)C1` (stereo not given) the “Percent Effect” value was -28.44%. In the case of `Cc1ccc(C(F)(F)F)cc1C(=O)N[C@H]1CN(CCO)C[C@@H]1C1CC1`, the “Percent Effect” value is reported as 7.552%. In the case of `COCC(=O)N1CC[C@@H]2O[C@@H](COCC3CCOCC3)CC[C@@H]21`, the “Percent Effect” value is reported as -13.21%. `O=C(NC1CCN(Cn2nc(-c3ccccc3)oc2=O)CC1)C1CC1` was tested, and the “Percent Effect” value was 15.64%. For `COCc1nc2cc(NCc3ccc(CO)o3)ccc2o1`, the “Percent Effect” value was -0.637%. `CC(C)c1nc(CN(C)C(=O)CCNC(=O)c2ccccc2F)no1` was tested, and the “Percent Effect” value was -5.471%. With `CCc1ccc(C(=O)N(CC(F)(F)F)C2CCCOC2)o1` (stereo not given) the “Percent Effect” value was 5.996%. With `Cn1nc(C(=O)N2CCCCC2c2nc3cc(F)ccc3[nH]2)ccc1=O` (stereo not given) the “Percent Effect” value was 6.226%. `CCn1nnc2c1CCN(C(=O)c1ccc3c(c1)OCO3)C2COC` (stereo not given) was tested, and the “Percent Effect” value was -29.17%. In the case of `Cc1cccc(C(=O)N2CCSCC2)c1NC(=O)c1cccnc1`, the “Percent Effect” value is reported as -13.65%. In the case of `CN(Cc1cccnc1)C[C@@H]1OC[C@H]2CN(Cc3ccoc3)CC[C@H]21.O=C(O)C(F)(F)F.O=C(O)C(F)(F)F.O=C(O)C(F)(F)F`, the “Percent Effect” value is reported as 6.292%. In the case of `Cc1cccc(C(=O)N2C[C@@H]3[C@H](CC(=O)Nc4cccnc4)[C@@H]3C2)n1.O=C(O)C(F)(F)F.O=C(O)C(F)(F)F`, the “Percent Effect” value is reported as -1.772%. With `CCOCCC(=O)Nc1cc(C)cnc1OC` the “Percent Effect” value was 1.473%. With `CC(NCc1c(C(C)C)nn(C)c1N(C)C)C(=O)NC1CCCC1.Cl` (stereo not given) the “Percent Effect” value was -15.88%. For `O=C1CNc2ncnc(Nc3cccc(Cn4cccn4)c3)c2N1`, the “Percent Effect” value was 129.6%. With `Cc1ccccc1CC(=O)NCCNc1nccc(C(F)(F)F)n1` the “Percent Effect” value was -4.75%. With `CC(C)c1noc(CN(C)C(=O)C2COc3ccccc3C2)n1` (stereo not given) the “Percent Effect” value was -21.45%. For `CCc1nc(CC(=O)NCC2(C(N)=O)CCOCC2)cs1`, the “Percent Effect” value was 13.26%. `Cc1cc(NC(=O)CN2CCN(c3nccs3)C(C)C2)no1` (stereo not given) was tested, and the “Percent Effect” value was 110.3%. `CC1=N[C@@]2(CC[C@@H]3CN(S(=O)(=O)CC(C)C)C[C@@H]32)C(=O)N1C` was tested, and the “Percent Effect” value was 16.54%. With `COc1cc(Cl)cc(C(=O)N2CCC3(CCCNC3)C2)c1` (stereo not given) the “Percent Effect” value was -2.555%. In the case of `CN(C)C(=O)[C@H]1CC[C@@H]2[C@@H](CCN2C(=O)N(C)C)O1`, the “Percent Effect” value is reported as -14.11%. With `CN1CCOC(CNCc2csc(C3CCCCC3)n2)C1` (stereo not given) the “Percent Effect” value was 102.8%. With `CC(C)COC[C@@H]1CC[C@H]2[C@H](CCN2C(=O)c2ccncc2F)O1.O=C(O)C(F)(F)F` the “Percent Effect” value was 105.1%. In the case of `O=C(c1cc(CC2(NCc3ccccc3)COC2)no1)N1CCCCC1`, the “Percent Effect” value is reported as 5.452%. `CC(=O)N(Cc1noc(C)n1)C1CCN(Cc2ccccc2C#N)C1` (stereo not given) was tested, and the “Percent Effect” value was -0.5328%. For `CC(=O)N1CCN([C@@H]2CCC[C@@H](N(C)C(=O)C3CC3)[C@H]2O)CC1`, the “Percent Effect” value was 98.54%. With `Cc1cccc(-c2nccn2-c2cccc(CC(=O)O)c2)n1` the “Percent Effect” value was -5.138%. `CNc1nc(C(=O)NCC2CCOc3ccccc3C2)cs1` (stereo not given) was tested, and the “Percent Effect” value was 3.092%. For `CNC(=O)Cn1cc(C#N)c(=O)c2cc(Br)ccc21`, the “Percent Effect” value was -8.636%. For `Cn1c(SCC(O)COCc2ccc(Cl)cc2)nnc1C1CC1` (stereo not given), the “Percent Effect” value was -3.183%. With `CCOCC1CN(C(=O)c2cccc(C)n2)Cc2cnn(C)c21` (stereo not given) the “Percent Effect” value was 129.5%. In the case of `O=C(NCCn1ccc(-c2ccncc2)n1)c1ccncc1`, the “Percent Effect” value is reported as -0.4931%. For `Cc1nc(N2CCOc3ccc(CO)cc3C2)c2nc(C)oc2n1`, the “Percent Effect” value was -3.074%. `CN(C)C(=O)N1CCC(C(=O)N2CCOC(CC3CCCCC3)C2)CC1` (stereo not given) was tested, and the “Percent Effect” value was 1.077%. In the case of `Cc1noc(-c2cnc(NC3CC3)nc2-c2ccco2)c1C`, the “Percent Effect” value is reported as 112.5%. In the case of `CCc1c(C)nc2n(c1=O)CC(C(=O)Nc1ccccc1F)CS2` (stereo not given), the “Percent Effect” value is reported as -0.8379%. With `Cn1ccnc1C(=O)NCc1cnc2n1CCN(CC1CC1)CC2.O=C(O)C(F)(F)F.O=C(O)C(F)(F)F` the “Percent Effect” value was 88.03%. For `OC1(CN2CCCC2)COCCN(c2noc(-c3ccccc3)n2)C1` (stereo not given), the “Percent Effect” value was -20.3%. `CC(C)(C)n1nc(C2CC2)cc1C(=O)NCC1(C(N)=O)CCOCC1` was tested, and the “Percent Effect” value was 3.596%. In the case of `CCOC(=O)CCNC(=O)c1cccc2ccc(C)nc12`, the “Percent Effect” value is reported as -7.02%. `N#CCCn1nc(C(F)(F)F)c2c1CCC2` was tested, and the “Percent Effect” value was 109.3%. In the case of `O=C(c1ccc2ccccc2c1)C1CCCN(C(=O)Cn2cncn2)C1` (stereo not given), the “Percent Effect” value is reported as 2.145%. For `O=C(c1cnc(-c2cccs2)s1)N1CCCN2CCCC2C1` (stereo not given), the “Percent Effect” value was 13.8%. For `O=c1[nH]c2c(c(=O)n1C1CCCCC1)CCC2Nc1ccccc1Cl` (stereo not given), the “Percent Effect” value was 4.437%. `COCCCN1CC2(CCCN(c3ncnc4[nH]cnc34)C2)CCC1=O` (stereo not given) was tested, and the “Percent Effect” value was -3.857%. `CC1CN(C(=O)c2ccnc(-n3cncn3)c2)c2ccccc2S1` (stereo not given) was tested, and the “Percent Effect” value was -6.511%. In the case of `Fc1ccc(-c2c[nH]c([C@@H]3COCCN3)n2)cc1`, the “Percent Effect” value is reported as -3.188%. For `CC(C)NC(=O)N1C[C@H]2C[C@H](C(=O)NCc3ccccc3)[C@@H](C1)O2`, the “Percent Effect” value was -9.895%. `CC(=O)Nc1ncc(S(=O)(=O)N2CCOCC2)s1` was tested, and the “Percent Effect” value was -0.8414%. `CCN(CC)c1ccc2ccc(C(=O)N3CCCCO3)cn12.O=C(O)C(F)(F)F` was tested, and the “Percent Effect” value was -8.466%. `CC(C)(CO)Nc1cc(-c2ccccc2)ncn1` was tested, and the “Percent Effect” value was 83.59%. `CN(C)c1cncc(C2CCN(CC(N)=O)CC2)n1` was tested, and the “Percent Effect” value was 103%.
